The list is not random: actives were taken first. Their share in the collection is about 6.1%.
D3 antag: qHTS of D3 Dopamine Receptor Antagonist: qHTS; D3R cells, DiscoveRx beta-arrestin luminescence, antagonist mode; active compounds read low; max response, negative = inhibition, %; 360,000 compounds, 2.5% hits; in the data active means max response below about -50%; inconclusive means no clear call, values can overlap the other calls
Target sequence (P35462 whole entry, looked up): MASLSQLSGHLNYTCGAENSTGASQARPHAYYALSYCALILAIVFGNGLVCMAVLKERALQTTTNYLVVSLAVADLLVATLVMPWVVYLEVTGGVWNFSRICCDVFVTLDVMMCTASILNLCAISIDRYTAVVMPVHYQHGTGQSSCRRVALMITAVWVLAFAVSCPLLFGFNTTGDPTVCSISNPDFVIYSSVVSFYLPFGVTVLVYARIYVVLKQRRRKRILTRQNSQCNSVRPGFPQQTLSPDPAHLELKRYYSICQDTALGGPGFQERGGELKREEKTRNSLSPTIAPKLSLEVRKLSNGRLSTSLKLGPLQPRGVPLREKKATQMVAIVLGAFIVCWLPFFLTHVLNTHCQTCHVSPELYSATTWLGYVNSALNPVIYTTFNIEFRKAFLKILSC
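Cells plated overnight at 1500 cells/well, then exposed to library compounds with dopamine controls for 90 minutes at 37 degrees C. DiscoveRx reagent added for 30–60 minutes at room temperature; luminescence read, quantitative HTS format.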
D3 ag: qHTS of D3 Dopamine Receptor Agonist: qHTS; D(3) dopamine receptor (Homo sapiens), P35462; D3R DiscoveRx beta-arrestin cells, luminescence, 90 min; max activation, %; 410,000 compounds, 0.58% hits; AID 652048, 2013; in the data active means max activation above about 30%
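Cells at 1500/well, incubated overnight, then treated with pinned compounds (dopamine as control) for 90 min at 37 degrees C. DiscoveRx reagent added for 30 - 60 minutes at room temperature; luminescence read.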
D1 agonist: Allosteric Agonists of the Human D1 Dopamine Receptor: qHTS | 360,000 compounds, 1% hits | D(1A) dopamine receptor (Homo sapiens), P21728 | HEK293 T-REx D1 cells, calcium flux, agonist mode | AID 504660, 2011 | activation, % at 2 µM; in the data active means activation above about 30%
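Tetracycline-induced HEK293 TREx D1 cells, force-coupled to calcium signalling, were dye-loaded with a no-wash calcium kit. Compound was pin-added after a 10 s baseline. Fluorescence was read kinetically at 1 cycle/s for 180 s, with calcium rises flagged as agonism.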
D1 PAM: Potentiators of Human D1 Dopamine Receptor: qHTS; D(1A) dopamine receptor (Homo sapiens), P21728; HEK293 TREx D1 cells, calcium flux, dopamine EC20 potentiation; potentiation, % at 10 µM; 360,000 compounds, 0.036% hits; in the data active means potentiation above about 30%
D1 antag: Antagonist of Human D 1 Dopamine Receptor: qHTS | D(1A) dopamine receptor (Homo sapiens), P21728 | activity change, negative = inhibition, % at 10 µM | 360,000 compounds, 3.2% hits | HEK293 TREx D1 cells, calcium flux, dopamine EC80; active compounds read low | AID 504652, 2011; in the data active means activity change below about -30%
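Tetracycline-induced HEK293 Trex D1 cells, force-coupled to calcium, dye-loaded; compounds added and read 180 s, then EC80 dopamine added and calcium flux tracked kinetically another 180 s.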
Large screens that a line does not name were inactive; ! = not confirmed by another sample.

Cc1cccc(CSc2nc3c(c(-c4cccs4)c2C#N)CN(C)CC3)c1	D1 antag -38
COc1cc(CNCCN2CCOCC2)ccc1OCc1cccc(Cl)c1	none
COc1ccc(CN2CCN(C3CCSCC3)CC2CCO)c(C)c1C (stereo unspecified)	D3 antag -64.3
CCOC(=O)c1ccc(N2CCN(c3ccccc3F)CC2)c(NC(=O)Nc2ccc(Cl)c(Cl)c2)c1	none (no result: D3 antag)
COc1ccc(CCNC(=O)c2cc(-c3cc(C)cc(C)c3O)n[nH]2)cc1OC	none
O=C(NCCN1CCN(c2ccccc2F)CC1)c1cccn2c(=O)c3ccccc3nc12	D3 antag -50
COc1cccc(-n2nnc(-c3nc(-c4ccccc4F)no3)c2C)c1	none (no result: D3 antag)
COc1cccc(NC(=O)C2CCCN(c3nnc(-n4c(C)ccc4C)s3)C2)c1 (stereo unspecified)	none (no result: D3 antag)
CC(=O)c1ccc(NC(=O)c2cc(C)nc3c2c(C)nn3-c2ccc(C)cc2)cc1	none (no result: D3 antag)
CCCCN1CC(c2nc3ccccc3n2CCCCOc2cccc(C)c2C)CC1=O (stereo unspecified)	none (no result: D3 antag)
COc1ccc(C(CNS(=O)(=O)c2ccc(NC(C)=O)c(OC)c2)N2CCCC2)cc1 (stereo unspecified)	D3 antag -54 (no result: D1 agonist, D1 PAM, D1 antag)
CC(C)(C)NC(=O)C(c1ccccn1)N(C(=O)c1csnn1)C1CCCCC1 (stereo unspecified)	none
COc1ccc(C)c2sc(NC(=O)c3ccc(S(=O)(=O)N(C)C)cc3)nc12	none (no result: D3 antag)
CC(C)CCNC(=O)C(=O)Nc1c2c(nn1-c1ccc(Cl)cc1)CSC2	none (no result: D3 antag, D1 antag)
OCC1(Cc2ccccc2)CCCN(Cc2c[nH]c3ccccc23)C1 (stereo unspecified)	D3 antag -57
CN(C)/C=C/c1oc2ccc(O)cc2c1[N+](=O)[O-]	D3 antag -52
CN=C(C[N+](=O)[O-])NCCSCc1ccc(CN(C)C)o1	D3 antag -59 (no result: D1 agonist, D1 PAM, D1 antag)
Cc1ccc(NC(=O)CSc2nc3ccccc3n2CC(=O)N2CCC(C)CC2)cc1C	none (no result: D3 antag)
CCCCNC(=O)c1cc2c(=O)n3cccc(C)c3nc2s1	none
CCOC(=O)c1c(NC(=O)c2ccc(Br)cc2)sc2c1CCCC2	none (no result: D3 antag)
COc1ccc(CCNC(=O)c2cc(C(=O)c3cc(C)ccc3O)cn(CCc3ccc(OC)cc3)c2=O)cc1	D3 ag 31
CCC1Nc2ncnc(N3CCCCC3)c2N(Cc2ccc(OC)cc2)C1=O (stereo unspecified)	D3 antag -64! (no result: D1 agonist, D1 PAM, D1 antag)
NCCSc1c(-c2ccccc2)[nH]c2ccccc12	D1 antag -37.0
COc1ccc(C(=O)Nc2nc3n(n2)C(c2ccccc2)C=C(c2ccccc2)N3)cc1 (stereo unspecified)	D1 agonist 32 (no result: D3 antag)
COc1cccc(CN2CCCN(Cc3ccc(F)cc3)S2(=O)=O)c1	none (no result: D3 antag)
Cc1cc(C)cc(OCc2cc(=O)n3cc(C)sc3n2)c1	none (no result: D3 antag)
N#C/C(=N\Nc1ccc(Cl)cc1)C(N)=S	D1 agonist 30
CCN1C(=O)/C(=C/N(C(C)=O)c2ccccc2)N(c2ccccc2)C1=S	D3 antag -81
Cc1ccc2nc(SC(Cc3cc(Cl)ccc3Cl)C(=O)O)[nH]c2c1 (stereo unspecified)	none (no result: D3 antag)
CC(C)CN(C(=O)COC(=O)c1ccccc1SCC(=O)NC1CCCCCC1)C1CCS(=O)(=O)C1 (stereo unspecified)	D1 antag -42
CCOc1ccc(Br)cc1S(=O)(=O)Nc1ccc(C(=O)Nc2ccccc2OC)cc1	D3 antag -51
C/C(=C\c1ccccc1)CN1CCN(Cc2ccc(C)o2)C(CCO)C1 (stereo unspecified)	D3 antag -80
COc1ccc(-n2ncc3c(NC4CCCC4)ncnc32)cc1	none (no result: D3 antag)
Cc1nc2c(-c3ccccc3)c(C)nn2c(C)c1CCC(=O)NCc1ccc(F)cc1	none (no result: D3 antag)
CCc1ccc(CNc2nc3nc(C)c(Cc4ccccc4)c(=O)n3[nH]2)cc1	none (no result: D3 antag)
O=C(NCc1ccccc1)c1cccc(COc2cc(Cl)ccc2Cl)c1	D3 antag -72
Cc1n[nH]c(C)c1S(=O)(=O)N1CCCC(C(=O)N2CCN(c3ccc(Cl)cc3)CC2)C1 (stereo unspecified)	D1 antag -48
CCN(c1ccccc1)c1nnc(NC(=O)Nc2cccc(Br)c2)s1	none (no result: D3 antag)
O=C(Nc1nccs1)C1CC=CCC1 (stereo unspecified)	none
COc1ccc(CN(C(=O)c2snc(C(N)=O)c2N)C(C(=O)NC2CCCC2)c2ccc(OC)c(OC)c2)cc1 (stereo unspecified)	none
O=C(CSc1nnc(C2CC2)n1C1CC1)c1ccc(Br)s1	D3 antag -65 (no result: D1 agonist, D1 PAM, D1 antag)
COc1cc2c(cc1OC)C(c1cc(OC)c(O)c(OC)c1)CC(=O)N2 (stereo unspecified)	none (no result: D3 antag)
O=C(COC(=O)c1ccc([N+](=O)[O-])cc1)Nc1ccc(Cl)cn1	D1 antag -37.0
COc1ccc(-c2noc(CN(C)CCC3CCCCO3)n2)cc1 (stereo unspecified)	D3 ag 35
Cc1ccc(Cn2c(SCc3cccnc3)nc3c2c(=O)n(C)c(=O)n3C)cc1	none
Cc1cc2c(C)nc(N/N=C/c3ccc([N+](=O)[O-])cc3)nc2o1	none
CCN(CC)CCNC(=O)c1ccc(Cl)c(S(=O)(=O)Nc2ccc(Cl)cc2)c1	D3 antag -56.1
Fc1ccccc1CNc1nc(-c2cccnc2)nc2ccccc12	D1 antag -60 (no result: D1 PAM)
OCCC1CN(Cc2cnn(-c3ccccc3Cl)c2)CCN1Cc1ccsc1 (stereo unspecified)	D3 antag -68
Cc1ccc(S(=O)(=O)N2CCCCC2)cc1NC(=O)Cn1cnnn1	none
COc1ccc(Cn2c(S(=O)(=O)CC(N)=O)nc3ccccc32)cc1[N+](=O)[O-]	none (no result: D3 antag, D3 ag)
CC1(C)CC2C1CCC1(O)CC2(C)CCC1N(O)c1ccc(C(=O)NCCO)cn1 (stereo unspecified)	D3 ag 40.0
CSc1ccc(Cn2c(C)c(C(=O)NCc3ccc(Cl)c(Cl)c3)sc2=O)cc1	none (no result: D1 agonist, D1 PAM, D1 antag)
COc1ccc(N(C)S(=O)(=O)c2cccc(C(=O)NC3CCC(C)CC3)c2)cc1 (stereo unspecified)	none
COc1ccc(OC)c(NC(=O)COC(=O)c2ccc(S(=O)(=O)N3CCCCC3)cc2)c1	none (no result: D1 agonist, D1 PAM, D1 antag)

Screening data as filed in PubChem.
